Chronic BCR inh = chronic active BCR signaling inhibition; Potency, µM (doses to about 46.1 µM), for inactives: top-dose activity change, negative = inhibition, hits mostly inhibitors; actives 0.05% (n = 340,000); ABC-DLBCL IkBa-CBG/CBR reporter, luminescence ratio, 4 h; active = well fitted inhibition curve with a large enough effect in the signal ratio, with a control signal flat, not every such curve was filed as active; inconclusive = small, poorly fitted or top-dose-only effect, or effect the other way, or a change in a side signal; the % refers to the signal ratio;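 also: potency is read from the fitted curve at half-maximal effect; plate controls were basal doxycycline-induced cells for no effect and cells given 10 µM MG132 for full effect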
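Compounds up to 46 uM were incubated four hours with TMD8 cells whose green CBG68 luciferase is fused to IkappaBalpha; red CBR luminescence normalised the signal, and concentration-effect curves were fitted to fusion, red and ratio data.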
DT40 TDP1 no CPT = qHTS for Inhibitors of human tyrosyl-DNA phosphodiesterase 1 (TDP1): qHTS in cells in absence of CPT; DT40 Tdp1-/- hTDP1 cells, no CPT, ATP luminescence, 48 h; Potency, µM (top dose mostly 46.2 µM), without a hit: at the top dose activity change, negative = growth inhibition, hits mostly inhibitors; actives 15% (n = 420,000); AID 686978, 2013; also: potency is read from the fitted curve at half-maximal effect; % is scaled to controls: 0 for no effect and ±100 for the full control effect; nearly all actives have a fitted effect of over 55% in size
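Growth kinetics read by CellTiter-Glo luminescence after ≥48 hr at 37 °C. Cells: DT40 Tdp1-/- stably carrying human TDP1, 400 per well, compound exposure in the absence of CPT (DMSO vehicle).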
MCF10A rerep = inducers of DNA re-replication in MCF 10A breast cells; MCF 10A DNA re-replication, Hoechst nuclear intensity, 48 h; AID 624296; actives 2.9% (n = 350,000); Potency, µM (top dose mostly 46.1 µM), for inactives: at the highest dose activity, positive = re-replication, usual class: activators; also: potency is read from the fitted curve at half-maximal effect; % of control where 0% means no effect; nearly all actives have a fitted effect of over 50% in size
DT40 TDP1 CPT = growth inhibition of DT40 Tdp1-/-;hTDP1 cells with camptothecin (screen for TDP1 inhibitors). chicken DT40 Tdp1-/-;hTDP1 cells + 20 nM CPT, ATP luminescence, 48 h. actives 12% (n = 420,000). Potency, µM (highest dose often 46.2 µM), inactives show at the highest dose activity change, negative = growth inhibition, actives largely listed as inhibitors. AID 686979; also: potency is read from the fitted curve at half-maximal effect; % is scaled to controls: 0 for no effect and ±100 for the full control effect; nearly all actives have a fitted effect of over 55% in size
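Chicken DT40 Tdp1-/- cells complemented with human TDP1, 400 cells/well, exposed to compounds plus 20 nM camptothecin for at least 48 h at 37 C; viability read as ATP content by CellTiter-Glo luminescence.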
IL1B secr inh = inhibitors of inflammasome signaling (IL-1 beta secretion) | actives 4.7% (n = 360,000) | THP-1 LPS/ATP IL-1B secretion, AlphaLISA, 16 h; stronger effect = lower value | activity change, % at 57.5 µM | AID 743279; in the data active = activity change below about -50%; inconclusive = mostly about -30% to -49%; also: % is scaled to controls: 0 for no effect and ±100 for the full control effect
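THP-1 cells pretreated 1 hr with compounds (up to 57.5 uM final), then stimulated with LPS (250 ng/mL final) plus ATP (1.25 mM final); secreted IL-1B measured by AlphaLISA after 16 hr, decreased signal indicating inhibition.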
SW480 rereplic = induces DNA re-replication in SW480 colon adenocarcinoma cells. SW480 DNA re-replication, Hoechst DNA content imaging, 48 h. Potency, µM (series often up to 46.1 µM), for the others: top-dose re-replication activation, usual class: activators. actives 1.8% (n = 340,000). AID 624297; also: potency is read from the fitted curve at half-maximal effect; % of control where 0% means no effect; nearly all actives have a fitted effect of over 55% in size
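Quantitative HTS format with DMSO vehicle controls; 48 hr drug incubation at 37 C, then 40 min Hoechst staining and scanning imager measurement at 405 nm excitation.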
* marks the source's active call; other numbers are inactive results; i = inactive; u = inconclusive; x = no result given; ! = a repeat was not active. An excerpt weighted towards active compounds, which were near 19% of everything screened. Unless noted, calls follow the shape of the dose curve; as a rule, active = well fitted curve in the direction sought with a large enough effect; inconclusive = small, poorly fitted or top-dose-only effect, or another doubt; inactive = no such curve, though single readings can be large; an effect the other way counts as inactive or inconclusive.

SMILES | Chronic BCR inh | DT40 TDP1 no CPT | MCF10A rerep | DT40 TDP1 CPT | IL1B secr inh | SW480 rereplic
CN1c2ccsc2/C(=N/Nc2ccc(F)cc2)CS1(=O)=O | -1.5% | 2.59µM* | -3.3% | 2.06µM* | 22.9 | 0.0%
CCOc1ccccc1N(CC(=O)NCc1ccco1)C(=O)CCC(=O)Nc1nccs1 | -13.1% | -14.3% | u | -0.3% | -9.2 | 4.1%
CCOC(=O)C1CCCN(C(=O)c2ccc(Cl)cc2)C1 (configuration not stated) | 9.4% | 1.1% | -14.0% | 4.6% | 16.3 | -3.3%
O=C(Nc1ccc(S(=O)(=O)N2CCOCC2)cc1)c1ccc(Cl)cc1 | -4.5% | 20.6µM* | -5.1% | 20.6µM* | -6.4 | -6.2%
CNC(=O)[C@H]1O[C@@H](n2cnc3c(NCc4cccc(I)c4)ncnc32)[C@H](O)[C@@H]1O | u | 16µM*! | 7.1% | u | -29.4 | -61.2%
CC(C)(C)Cc1c(-c2ccc(C#N)cc2)nc2c(Cl)cc(C(F)(F)F)cn12 | x | u | x | 18.4µM* | 31.1 | x
CC(C)n1ncc2c(C(=O)Nc3cccc(C#N)c3)cc(C3CC3)nc21 | u | u | 23.1µM* | u | -57.6* | -19.6%
CCOc1cc2[nH]c(=O)n(CCCC(=O)N3CCN(c4ccc(OC)cc4)CC3)c(=O)c2cc1OCC | -12.6% | 20.6µM* | x | u | x | x
CN1CCN(CCCNC(=O)c2cc3c(-c4ccc(Cl)cc4)nn(C)c3s2)CC1 | u | u | u | 5.8% | u | 12.3%
COc1ccc(C(=O)Nc2ccc(OCc3cc(=O)n4ccccc4n3)cc2)cc1 | x | -24.8% | x | 1.9% | x | x
COc1ccccc1N1CCN(C(=O)c2ccc3c(c2)CCN3S(=O)(=O)c2ccccc2)CC1 | u | 2.91µM* | 5.0% | 8.2µM* | u | -22.3%
CC(C)(C)CC(C)(C)N=C1Nc2cc(Cl)c(Cl)cc2NC12C[C@H]1CCC(=O)N3CC[C@@H](C2)[C@@H]13 (some centres not stated) | x | u | u | u | -64.2* | 15.5%
COc1ccc(NC(=O)CCc2nnc3ccc(N4CCC(C)CC4)nn23)cc1 | -5.3% | u | -0.7% | u | -4.1 | -27.7%
O=C(Nc1ccc2c(c1)OCCO2)C1CCCN(S(=O)(=O)c2cccc3nsnc23)C1 (configuration not stated) | u | u | 1.1% | u | 6.9 | -0.1%
CSc1ccc(C(=O)C2CCCN(S(=O)(=O)c3c(C)noc3C)C2)cc1 (configuration not stated) | u | u | -2.1% | u | -51.9* | -33.2%
O=C(CSc1ncc2c(n1)-c1cc(Cl)ccc1N(Cc1ccccc1)S2(=O)=O)Nc1ccc(F)cc1F | x | u | x | 18.4µM* | x | x
C=Cc1ccc(Cn2c(=O)n(-c3ccc(C)cc3)c(=O)c3c2c2cc(OC)ccc2n3C)cc1 | x | 25.9µM* | x | u | x | x
COC(=O)c1ccccc1NC(=O)CCc1ccccc1 | u | u | 11.4% | -6.0% | 11.8 | -4.4%
Cc1cccc2cc(CN(CC(C)C)S(=O)(=O)c3ccccc3)c(=O)[nH]c12 | u | 23.1µM* | -4.4% | u | 0.0 | -7.8%
CC(=O)Nc1cccc(NC(=O)CSc2n[nH]c(-c3ccccc3)n2)c1 | -8.5% | 6.4% | -4.5% | -1.1% | 88.6 | 12.8%
Clc1cccc2c1Sc1ccccc1CC2N1CCNCC1 (configuration not stated) | 3.7% | 18.4µM* | u | 18.4µM* | x | 6.1%
CCCc1nc2nc(C)c(NS(=O)(=O)c3ccc([N+](=O)[O-])cc3)c(=O)n2[nH]1 | -14.3% | -7.7% | -31.6% | 4.6% | 5.6 | -2.2%
CCCn1c2ccccc2c2cnn(CC(=O)NCCOC)c(=O)c21 | u | -14.9% | -1.7% | -18.8% | -3.1 | -2.8%
COC(=O)c1c2c(nc3ccccc13)CCC2 | 5.2% | u | u | -20.4% | 22.3 | -7.6%
COC(=O)C1=C(C(=O)OC)[C@@H]2N(Cc3ccccc3)c3ccccc3[C@@]23C[C@@H](C(=O)OC)N(C(=O)c2ccc(Br)cc2)C3=N1 | 0.1% | 18.4µM* | u | u | 8.0 | -2.3%
SMILES | Chronic BCR inh | DT40 TDP1 no CPT | MCF10A rerep | DT40 TDP1 CPT | IL1B secr inh | SW480 rereplic
COc1ccc(Cl)cc1N1C(=O)/C(=C\c2sccc2C)N=C1SCC(=O)NC1CC1 | u | 16.4µM* | -2.7% | 16.4µM* | u | 9.9%
O=C1CC(N2CCCCCC2)C(=O)N1c1ccc2c(c1)OCO2 (configuration not stated) | 0.7% | 6.31µM* | 14.6µM* | 3.66µM* | -6.0 | -0.6%
Cc1onc(-c2ccccc2Cl)c1C(=O)NCc1nnnn1-c1ccc(F)cc1 | u | -8.6% | 1.6% | -10.2% | 1.5 | 0.1%
Cc1ccc(S(=O)(=O)N(C)C[C@H]2OCCCC[C@@H](C)Oc3ccc(N(C)C)cc3C(=O)N([C@H](C)CO)C[C@@H]2C)cc1 | x | 20.6µM* | x | u | 4.1 | x
N#Cc1ccccc1S(=O)(=O)N1CCC(C(=O)NCc2ccccc2CN2CCCC2)CC1 | 8.1% | -24.5% | -5.7% | -29.9% | -13.1 | 9.1%
COc1ccc(-c2noc(N3CCCC(C(=O)Nc4ccc(C(C)=O)cc4)C3)n2)cc1 (configuration not stated) | -2.4% | u | 12.7% | u | u | -7.0%
CCC(=O)Nc1ccc(/C(C)=N/NC(=O)c2c(Br)c(C)nn2C)cc1 | 0.0% | 14.6µM* | 10.4% | u | -2.6 | 11.6%
CCCOC(=O)c1cccc(Nc2nc(-c3cccnc3)nc3ccccc23)c1 | 13.0% | 3.26µM* | u | 9.2µM* | -98.0* | u
CC1CN(S(=O)(=O)c2ccc(C(=O)Nc3ccc(S(=O)(=O)N4CCOCC4)cc3)cc2)CC(C)O1 (configuration not stated) | 3.4% | 13µM* | 11.3% | u | i | -0.9%
COc1ccc(OC)c(NC(=O)C2CCCN(S(=O)(=O)c3cccc4nsnc34)C2)c1 (configuration not stated) | u | 16.4µM* | -2.6% | 16.4µM* | -2.1 | -3.5%
O=[N+]([O-])c1ccc(Oc2ccc(S(=O)(=O)N3CCOCC3)cn2)cc1 | u | -26.3% | 5.6% | -7.8% | 7.1 | -8.4%
CCOC(=O)[C@]12CCC=C1N(Cc1ccccc1)C(=O)[C@H](CC(=O)NCCCCc1ccccc1)C2 | x | 20.6µM* | x | u | u | x
CC1=C(C(=O)N(C(C)C)C(C)C)CC(CC(=O)NCc2cccs2)C(=O)N1CCC1=CCCCC1 (configuration not stated) | x | u | x | u | -24.2 | x
C=CC[C@H](CC(=O)NCCO)C(=O)NCCOC(=O)[C@@H](CC=C)Cc1ccc(F)cc1 | u | -11.8% | 12.7% | -2.8% | -3.3 | 1.2%
